The nature of test [1]: antimalarial activity against Dd2 strain (AID 2302;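 active = growth inhibition above 50% at the single 2 µM test dose, taken to imply half-maximal potency below 2 µM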;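 note: 0% = DMSO untreated growth and 100% = chloroquine plus artemisinin killed control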). Conditions: P. falciparum Dd2 in RBCs, LDH growth readout, 72 h; at 2 µM; stronger effect = higher value.
A short description of test [2]: human hepatoma cell viability loss – ATP luminescence, cytotoxicity control for P. falciparum antimalarial project, primary screen (AID 2303;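 active = inhibition above 50%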;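 note: 0% = DMSO wells and 100% = digitonin-killed cells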). Conditions: HepG2 viability, 24-48 h, at 10 µM, stronger effect = higher value.
The target in test [3] is L-lactate dehydrogenase (Plasmodium falciparum (isolate CDC / Honduras)) (UniProt Q27743). The test is described as follows: PfLDH activity inhibition – cell lysate, 3D7 strain, counter-screen for P. falciparum growth inhibition project (AID 2304).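 Note: 0% = vehicle and 100% = reference inhibitor.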 As to conditions: P. falciparum 3D7 crude extract, LDH APAD/NBT absorbance; at 2 µM; stronger effect = higher value. A general note: A counterscreen serves to expose hits that act by an unwanted route or on another target.

Test [4] in a line: inhibition of 3D7 malaria parasite growth – strain 3D7 (AID 2306).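 Note: 0% = DMSO wells and 100% = chloroquine plus artemisinin control wells.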 Conditions: P. falciparum 3D7 erythrocytic growth, LDH absorbance, 72 h; at 2 µM; stronger effect = higher value.
Test [5] concerns the target Calcium-dependent protein kinase 1 (Plasmodium falciparum (isolate 3D7)) (UniProt P62344). The test is described as follows: PfCDPK1 kinase inhibitors, biochemical, TCAMS library (AID 1159585; cut-off not given, nearly all actives have IC50 up to about 0.98 µM;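 note: inhibitors leave more ATP so luminescence rises with inhibition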). As to conditions: recombinant PfCDPK1, Kinase-Glo ATP depletion luminescence. A general note: Kinase-Glo measures the ATP left after a reaction by luminescence.
For test [6], the target named is Plasmodium falciparum protein kinase 6 (PK6, PF3D7_1337100) (UniProt Q8IDW1). Kind of test: PfPK6 kinase inhibitors, biochemical, TCAMS library (AID 1159586). Conditions: recombinant PfPK6, Kinase-Glo ATP depletion luminescence.
Test [7] deals with Protein kinase 7 (PK7), Plasmodium falciparum 3D7 (PF3D7_0213400) (UniProt Q7YTF7). The test is described as follows: inhibition of Plasmodium PK7 catalytic activity – biochemical, TCAMS antimalarial set, Kinase-Glo luminescence (AID 1159587). As to conditions: recombinant PfPK7, Kinase-Glo ATP depletion luminescence.
Test [8] deals with Calcium-dependent protein kinase 4 (Plasmodium falciparum (isolate 3D7)) (UniProt Q8IBS5). The test is described as follows: PfCDPK4 kinase inhibitors, biochemical, TCAMS library (AID 1159588; cut-off not given, nearly all actives have IC50 up to about 0.91 µM). Conditions: recombinant PfCDPK4, Kinase-Glo ATP depletion luminescence.

Unmarked numbers belong to inactive results. For some of these results: Potency and affinity values are given separately. Calls of active or inactive are those of the source. Unless noted, the rule behind the calls is not given here.

Calcium-dependent protein kinase 1 (Plasmodium falciparum (isolate 3D7)), sequence (P62344 whole entry, looked up): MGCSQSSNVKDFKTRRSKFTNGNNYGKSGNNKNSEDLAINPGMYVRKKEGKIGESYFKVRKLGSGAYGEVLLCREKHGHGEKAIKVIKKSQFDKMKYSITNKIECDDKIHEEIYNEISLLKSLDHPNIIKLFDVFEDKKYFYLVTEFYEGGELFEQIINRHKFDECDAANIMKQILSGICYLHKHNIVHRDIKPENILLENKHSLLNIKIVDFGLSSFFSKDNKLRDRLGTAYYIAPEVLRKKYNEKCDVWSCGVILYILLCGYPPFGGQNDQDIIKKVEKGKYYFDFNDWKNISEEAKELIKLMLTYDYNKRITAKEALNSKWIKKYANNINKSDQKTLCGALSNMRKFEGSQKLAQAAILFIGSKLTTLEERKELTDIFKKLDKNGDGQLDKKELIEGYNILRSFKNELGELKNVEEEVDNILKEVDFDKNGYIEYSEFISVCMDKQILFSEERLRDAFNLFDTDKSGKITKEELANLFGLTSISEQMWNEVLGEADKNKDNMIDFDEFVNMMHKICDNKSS
Protein kinase 7 (PK7), Plasmodium falciparum 3D7 (PF3D7_0213400), sequence (Q7YTF7 1-343): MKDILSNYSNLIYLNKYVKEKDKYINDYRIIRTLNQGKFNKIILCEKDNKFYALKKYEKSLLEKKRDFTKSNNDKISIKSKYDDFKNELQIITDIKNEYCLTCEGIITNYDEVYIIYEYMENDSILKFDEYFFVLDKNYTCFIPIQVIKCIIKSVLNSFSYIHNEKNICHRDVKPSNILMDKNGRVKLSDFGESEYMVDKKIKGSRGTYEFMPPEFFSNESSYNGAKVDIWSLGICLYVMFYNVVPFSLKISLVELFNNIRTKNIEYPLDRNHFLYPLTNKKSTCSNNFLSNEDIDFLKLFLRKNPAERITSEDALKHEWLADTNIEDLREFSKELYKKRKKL
Calcium-dependent protein kinase 4 (Plasmodium falciparum (isolate 3D7)), sequence (Q8IBS5 whole entry, looked up): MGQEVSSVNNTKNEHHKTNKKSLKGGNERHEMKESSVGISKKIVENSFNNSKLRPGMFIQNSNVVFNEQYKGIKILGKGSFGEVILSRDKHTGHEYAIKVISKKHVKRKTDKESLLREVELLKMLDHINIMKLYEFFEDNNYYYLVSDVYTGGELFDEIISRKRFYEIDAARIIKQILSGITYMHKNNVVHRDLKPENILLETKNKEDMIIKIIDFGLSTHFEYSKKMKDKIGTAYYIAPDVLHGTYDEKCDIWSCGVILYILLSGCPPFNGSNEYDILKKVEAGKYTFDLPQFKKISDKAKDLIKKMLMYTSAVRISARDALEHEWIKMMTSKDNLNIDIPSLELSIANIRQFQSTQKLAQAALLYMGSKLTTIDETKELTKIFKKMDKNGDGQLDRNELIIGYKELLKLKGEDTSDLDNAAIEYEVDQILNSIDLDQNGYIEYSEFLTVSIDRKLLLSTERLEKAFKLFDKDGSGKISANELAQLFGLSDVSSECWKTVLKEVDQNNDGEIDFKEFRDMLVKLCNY
Plasmodium falciparum protein kinase 6 (PK6, PF3D7_1337100), sequence (Q8IDW1 1-305): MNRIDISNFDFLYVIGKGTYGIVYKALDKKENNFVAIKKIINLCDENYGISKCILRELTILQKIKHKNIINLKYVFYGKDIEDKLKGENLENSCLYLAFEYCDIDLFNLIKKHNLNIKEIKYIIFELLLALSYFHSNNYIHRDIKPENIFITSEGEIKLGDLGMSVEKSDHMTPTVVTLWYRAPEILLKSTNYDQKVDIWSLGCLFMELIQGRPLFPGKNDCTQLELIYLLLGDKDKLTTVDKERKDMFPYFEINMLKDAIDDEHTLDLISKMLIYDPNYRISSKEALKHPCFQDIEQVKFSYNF
L-lactate dehydrogenase (Plasmodium falciparum (isolate CDC / Honduras)), sequence (Q27743 whole entry, looked up): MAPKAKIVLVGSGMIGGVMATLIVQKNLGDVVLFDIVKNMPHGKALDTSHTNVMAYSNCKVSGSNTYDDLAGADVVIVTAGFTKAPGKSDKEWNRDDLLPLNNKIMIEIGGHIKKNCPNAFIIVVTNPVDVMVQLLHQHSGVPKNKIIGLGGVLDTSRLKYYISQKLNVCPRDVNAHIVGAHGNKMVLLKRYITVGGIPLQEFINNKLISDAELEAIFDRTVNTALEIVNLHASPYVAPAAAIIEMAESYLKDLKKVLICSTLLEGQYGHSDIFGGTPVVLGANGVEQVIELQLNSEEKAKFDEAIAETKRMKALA

Turning to `N[C@@H](CCNC1CCN(c2cccc(C(F)(F)F)c2)CC1)Cc1ccc(F)c(F)c1`, the growth inhibition was 69% (active) in test [1] and 101% (active) in test [4]. For the same compound, the inhibition in test [2] was 100% (active); in test [3] it was -1%. The result in test [5], in test [6], in test [7] and in test [8] was inactive.
`CCN(CC)CCN(Cc1ccc(-c2ccc(C(F)(F)F)cc2)cc1)C(=O)Cn1cc(Cc2cnn(C)c2)c(=O)n2nc(-c3ccccc3)cc12`: the growth inhibition was 74% (active) in test [1] and 100% (active) in test [4]. Besides, the inhibition in test [2] was 18%; in test [3], -2%. Further, the outcome in test [5], in test [6], in test [7] and in test [8] was inactive.
In the case of `CC1(C)N=C(N)N=C(N)N1OCCCOc1cc(Cl)c(Cl)cc1Cl`, the growth inhibition in test [1] and in test [4] was 95% (active) throughout. Moreover, the inhibition was 60% (active) in test [2] and -1% in test [3]. The result in test [5], in test [6], in test [7] and in test [8] was inactive.
In the case of `CC(C)CCCC(C)(C)NC[C@@H](O)[C@H](Cc1ccccc1)NC(=O)c1cccc(CCC2CC2)c1`, the growth inhibition in test [1] is 52% (active); in test [4], 98% (active). Also, the inhibition in test [2] was 100% (active); in test [3] it was 0%. Also, the result in test [5], in test [6], in test [7] and in test [8] was inactive.
On to `O=C(Cc1cccc(O)c1)Nc1ccc(-c2cccc(-c3nc4ccc(C(F)(F)F)cc4[nH]3)c2)cc1`, for which the results for the growth inhibition in test [1] and in test [4] were 1% and 86% (active), respectively. Further, the inhibition in test [2] is 14%; in test [3] it was 2%. The result in test [5], in test [6], in test [7] and in test [8] was inactive.
As to `CN1CCCN(c2ccnc3cc4c(cc23)N(C(=O)c2ccccc2Cl)CC4)CC1`, the growth inhibition in test [1] is 30%; in test [4], 88% (active). Also, the values for the inhibition in test [2] and in test [3] were 4% and 3%, respectively. The outcome in test [5], in test [6], in test [7] and in test [8] was inactive.
Take `NCCNc1ccc([N+](=O)[O-])cc1C(=O)Nc1cccc(C(F)(F)F)c1`: the growth inhibition in test [1] was 33%; in test [4], 94% (active). Further, the inhibition was 1% in test [2] and 0% in test [3]. Further, the outcome in test [5], in test [6], in test [7] and in test [8] was inactive.
`Cc1ccccc1NC(=S)NC1CCN(CCCCCNC(=O)/C=C/c2ccc(Cl)c(Cl)c2)CC1`: the values for the growth inhibition in test [1] and in test [4] were 7% and 99% (active), respectively. Further, the inhibition in test [2] was 14%; in test [3] it was 2%. In addition, the outcome in test [5], in test [6], in test [7] and in test [8] was inactive.
Consider `Cc1cccc2[nH]c(-c3cccc(-c4ccc(NC(=O)C(C)CN(C)C)cc4)c3)nc12` (stereo not given), for which the growth inhibition in test [1] is 100% (active); in test [4], 101% (active). Besides, the values for the inhibition in test [2] and in test [3] were 29% and -3%, respectively. Moreover, the result in test [5], in test [6], in test [7] and in test [8] was inactive.
As for `O=C(NC1CCN(CCCc2ccccc2)CC1)c1ccc(-c2cccc(C(F)(F)F)c2)s1`, the results for the growth inhibition in test [1] and in test [4] were 47% and 95% (active), respectively. Further, the figures for the inhibition in test [2] and in test [3] were 93% (active) and 1%, respectively. The outcome in test [5], in test [6], in test [7] and in test [8] was inactive.
For the compound `CN1CCN(Cc2ccc(-c3ccc4c(Nc5ccc(Oc6ccccn6)cc5)ccnc4c3)o2)CC1`, the growth inhibition in test [1] is 99% (active); in test [4], 101% (active). In addition, the inhibition in test [2] is 13%; in test [3], -3%. Besides, the result in test [5], in test [6], in test [7] and in test [8] was inactive.
Take `Cc1nc2ccc(Nc3nccc(-c4c(-c5cccc(NC(=O)c6c(F)cccc6F)c5)nn5ccccc45)n3)cc2nc1C`: the growth inhibition was 45% in test [1] and 91% (active) in test [4]. Besides, the results for the inhibition in test [2] and in test [3] were 55% (active) and 0%, respectively. In addition, the outcome in test [5], in test [6], in test [7] and in test [8] was inactive.
As for `S=C(NN=Cc1ccccn1)Nc1ccc(Cl)c(Cl)c1`, the growth inhibition in test [1] is 85% (active); in test [4] it was 98% (active). Also, the inhibition in test [2] was 40%; in test [3], 5%. Also, the result in test [5], in test [6], in test [7] and in test [8] was inactive.
`O=C(NOCCOc1ccccc1)c1ccccc1`: the results for the growth inhibition in test [1] and in test [4] were 0% and 98% (active), respectively. Besides, the inhibition was 0% in test [2] and -1% in test [3]. Besides, the result in test [5], in test [6], in test [7] and in test [8] was inactive.
As to `CC(C)c1ccc(NC(=O)N2CCc3ccc(OCCN(C(C)C)C(C)C)cc32)c(Br)c1`, the figures for the growth inhibition in test [1] and in test [4] were 5% and 86% (active), respectively. In addition, the inhibition in test [2] was 6%; in test [3] it was 2%. For the same compound, the result in test [5], in test [6], in test [7] and in test [8] was inactive.
In the case of `CN1CC[C@@H](Oc2cc(NC(=O)Nc3ccc(Cl)c(C(F)(F)F)c3)ccc2Cl)C1`, the growth inhibition was 68% (active) in test [1] and 100% (active) in test [4]. For the same compound, the inhibition in test [2] was 17%; in test [3], 0%. Also, the result in test [5], in test [6], in test [7] and in test [8] was inactive.
In the case of `Cc1csc(NC(=O)c2cn(-c3ccccc3)nc2-c2cccs2)n1`, the growth inhibition in test [1] is 12%; in test [4] it was 95% (active). Besides, the inhibition is -1% in test [2] and 4% in test [3]. Moreover, the outcome in test [5], in test [6], in test [7] and in test [8] was inactive.
With `O=c1cc(NCCCNC2CCOc3c(Cl)cccc32)[nH]c2ccccc12` (stereo not given), the growth inhibition was 27% in test [1] and 96% (active) in test [4]. Further, the inhibition in test [2] was -3%; in test [3], 3%. The result in test [5], in test [6], in test [7] and in test [8] was inactive.
With `CC(CON1C(N)=NC(N)=NC1(C)C)c1ccc(Cl)cc1Cl` (stereo not given), the results for the growth inhibition in test [1] and in test [4] were 95% (active) and 97% (active), respectively. In addition, the inhibition in test [2] was 64% (active); in test [3] it was 0%. Moreover, the outcome in test [5], in test [6], in test [7] and in test [8] was inactive.
Turning to `Cc1ccc(Cn2nc(Cl)c(N3CCNCC3)cc2=O)cc1NC(=O)Nc1ccc(-c2ccccc2)cc1`, the values for the growth inhibition in test [1] and in test [4] were 97% (active) and 98% (active), respectively. In addition, the inhibition in test [2] is 100% (active); in test [3], -5%. Moreover, the outcome in test [5], in test [6], in test [7] and in test [8] was inactive.

In general, inhibition refers to the drop in the measured response relative to a control, in per cent.

Source of the values: PubChem BioAssay.
